Laboratory results reported in PubChem BioAssay AID434927 (Sanford-Burnham Center for Chemical Genomics, 2010).
Unmarked numbers belong to inactive results. The source made the active and inactive calls.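 How the source made its calls: active means inhibition above about 23% in any of six single-dose repeats (limit read from the data); inactive means the rest.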

Molecular target: Intestinal-type alkaline phosphatase (Homo sapiens) (UniProt P09923)
Experiment: human IAP inhibitors, confirmation, biochemical, luminescence, single concentration, uHTS hits (AID 434927);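 further: plate controls were DMSO wells with enzyme for no effect and wells lacking enzyme for full effect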
Conditions: purified human IAP, CDP-Star luminescence, 30 min; at 8.3 µM; active compounds read high

Chain of Intestinal-type alkaline phosphatase (Homo sapiens) (P09923 whole entry, looked up): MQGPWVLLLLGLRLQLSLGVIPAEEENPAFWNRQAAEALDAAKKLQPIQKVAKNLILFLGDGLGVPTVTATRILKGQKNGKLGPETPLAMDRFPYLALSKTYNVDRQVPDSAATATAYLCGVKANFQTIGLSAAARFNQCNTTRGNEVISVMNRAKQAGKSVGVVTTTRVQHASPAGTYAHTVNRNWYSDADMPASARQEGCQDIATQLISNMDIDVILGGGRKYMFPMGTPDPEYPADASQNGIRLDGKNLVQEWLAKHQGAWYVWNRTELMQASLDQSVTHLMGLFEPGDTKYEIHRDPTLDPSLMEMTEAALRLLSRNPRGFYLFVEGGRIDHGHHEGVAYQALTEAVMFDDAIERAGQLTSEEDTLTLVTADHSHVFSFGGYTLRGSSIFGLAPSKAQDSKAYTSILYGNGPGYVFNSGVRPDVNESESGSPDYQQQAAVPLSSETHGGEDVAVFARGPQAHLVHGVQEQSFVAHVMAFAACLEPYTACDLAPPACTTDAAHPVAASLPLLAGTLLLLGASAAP

| SMILES | inhibition |
| --- | --- |
| Cc1cc(C)cc(OCC(=O)NNC(=O)c2cc(C)[nH]n2)c1 | -94.6% |
| O=C(CN1CCN(C(=O)N2CCCCC2)CC1)Nc1ccc(F)cc1 | -97.3% |
| CC1C(=O)NN=C1C(=O)N/N=C\c1ccc(O)cc1O (centres undefined) | -78.7% |
| COc1cc(/C=N\NS(=O)(=O)c2ccccc2)cc(OC)c1OC | 30.7% (active) |
| CCn1c2ccccc2c2cc(NC(=O)c3coc(=O)c(Br)c3)ccc21 | 39.2% (active) |
| C[C@@H](NC(=O)c1[nH]cnc1C(=O)Nc1ccon1)c1ccccc1 | -80% |
| O=C(NC(=S)NNC(=O)c1ccccc1O)c1ccc(F)cc1 | 62.4% (active) |
| CN(C)S(=O)(=O)c1cccc(NC(=S)NNC(=O)c2cc3ccccc3cc2O)c1 | 72.3% (active) |
| C=CCn1c(O)c(N=Nc2ccccc2O)c2ccccc21 | 36.2% (active) |
| CN(Cc1ccccc1)C(=O)c1[nH]cnc1C(=O)Nc1nccs1 | -141% |
| Cc1ccc(Cl)cc1NC(=O)C(=O)N/N=C/c1ccc2c(c1)OCO2 | 40.1% (active) |
| C#CCOCCOCCOCCNc1nc(N2CCN(C(=O)CCCCCCCCCCNC(=O)[C@H]([C@@H](C)CC)n3cc(CCCCN=C(N)N)nn3)CC2)nc(N2CCN(C(=O)CCCCCCCCCCNC(=O)[C@H](CO)n3cc(CCCSC)nn3)CC2)n1 | 38.5% (active) |
| O=C(N/N=C/c1c(F)cccc1Cl)c1cc(C2CC2)[nH]n1 | 37.7% (active) |
| O=C1Nc2ccccc2/C1=N\N=C\c1ccc(O)c(O)c1 | 61.5% (active) |
| CN1CCN(CCNC(=O)Cn2c(=O)c3cccn3c3ccc(F)cc32)CC1 | 35.4% (active) |
| CC(C)C(=O)NC(=S)Nc1ccccc1C(=O)Nc1ccccc1 | -108% |
| Oc1ccc(N=Nc2c(O)ccc3ccccc23)cc1 | -91.9% |

| SMILES | inhibition |
| --- | --- |
| COc1cccc(/C=N/Nc2nc(-c3cccnc3)nc3ccccc23)c1 | -0.0482% |
| CCOc1cccc(-c2nc(C(N)=O)c3[nH]c(=O)n(-c4cccc(Cl)c4)c3n2)c1O | -74.5% |
| CCc1ccc(/C=N/Nc2ncnc3nc[nH]c23)cc1 | 33.8% (active) |
| O=C(CSc1ncn[nH]1)NCCc1ccccc1 | -113% |
| Cc1nc2c3ccccc3nc(NNC(=O)CCC(=O)N3CCCC(C)C3)n2n1 (centres undefined) | -41.6% |
| Cc1[nH]n(-c2nc(-c3ccccc3)cc(=O)[nH]2)c(=O)c1CCO | 47.5% (active) |
| Cc1cccc(OCC(=O)NNC(=O)c2ccc3nc[nH]c3c2)c1 | -117% |
| CC(NS(=O)(=O)c1ccc(Br)cc1)C(=O)Nc1nc2ccccc2[nH]1 (centres undefined) | 66.7% (active) |
| N#C/C(=C(\O)c1ccco1)c1ccccn1 | 55.3% (active) |
| CCn1cnc2sc(C(=O)O)c(C)c2c1=O | 64% (active) |
| CCn1nc(C)c(CN2CCC(C(=O)Nc3cccc(-c4cccc(F)c4)c3)CC2)c1C | 50.7% (active) |
| COC(=O)CN1C(=O)C(O)(CC(=O)c2ccc(C)cc2)c2ccccc21 (centres undefined) | 45.9% (active) |
| Cc1nc2c3ccccc3nc(NNC(=O)CCC(=O)NCCC(C)C)n2n1 | -64.4% |
| c1ccc(Nc2ccnc(Nc3ccccc3)n2)cc1 | -43.5% |
| COc1cc(/C=C2\SC(=S)N(N(C)c3ccccc3)C2=O)ccc1O | 60.4% (active) |
| Cc1cc(C)cc(CC(Cc2nc3ccccc3[nH]2)c2nc3ccccc3[nH]2)c1 (centres undefined) | -323% |
| Cc1ccc(O)c(/C=N/NC(=O)c2[nH]ncc2Br)c1 | 23.2% (active) |
